Consider 34 molecules from ChEMBL document CHEMBL4513141, “CO-ADD screening of NIH (USA) - Clinical Collection” (2021).

Results with a measured potency or affinity are listed apart.

This assay has as its system Staphylococcus aureus. Particulars: Concentration 20 uM; ASSAY_TEST Inhibition of Bacterial Growth; detection method Absorption (OD600); MEDIA CAMHB; plate type 384well; NBS; CORNING #3640; time 18 hr.
As to `Cc1cccc(CCN2CCC(C(=O)c3ccc(NS(C)(=O)=O)cc3)CC2)n1.Cl.Cl`, the Inhibition came out at 15.03%.

For the molecule `CN1CCc2cc(Cl)c(O)cc2[C@@H](c2ccccc2)C1.Cl`, the Inhibition came to 10.41%.

For the molecule `CC[C@@H]1C(=O)OC[C@@H]1Cc1cncn1C.Cl` [PILOCARPINE HYDROCHLORIDE], the Inhibition is on record as 15.92%.

On to `CCC1=C(C)CN(C(=O)NCCc2ccc(S(=O)(=O)NC(=O)N[C@H]3CC[C@H](C)CC3)cc2)C1=O` [GLIMEPIRIDE], for which the Inhibition was 15.98%.

On to `CC(C)(C)NC(=O)[C@@H]1CN(Cc2cccnc2)CCN1C[C@@H](O)C[C@@H](Cc1ccccc1)C(=O)N[C@H]1c2ccccc2C[C@H]1O.O=S(=O)(O)O` [INDINAVIR SULFATE], for which the Inhibition worked out at 6.61%. The value for `CSc1ccc2c(c1)N(CCC1CCCCN1C)c1ccccc1S2.Cl` (centres undefined) [THIORIDAZINE HYDROCHLORIDE] was 2.86%. The value for `Cc1ncc([N+](=O)[O-])n1CC(C)O` (centres undefined) [SECNIDAZOLE] was 11.92%. The value for `CC(=O)O[C@@]12CO[C@@H]1C[C@H](O)[C@@]1(C)C(=O)[C@H](O)C3=C(C)[C@@H](OC(=O)[C@H](O)[C@@H](NC(=O)OC(C)(C)C)c4ccccc4)C[C@](O)([C@@H](OC(=O)c4ccccc4)[C@H]21)C3(C)C` was 10.2%. For `CC1CCN(CCCC(=O)c2ccc(F)cc2)CC1.Cl`, the Inhibition came out at 4.4%. For the molecule `CC(N/C(=N\C#N)Nc1ccncc1)C(C)(C)C.O` (centres undefined), the Inhibition was -1.94%. The value for `O=C(NCCN1CCOCC1)c1ccc(Cl)cc1` [MOCLOBEMIDE] was 3.95%; that for `CN(C)CCC[C@@]1(c2ccc(F)cc2)OCc2cc(C#N)ccc21.O=C(O)C(=O)O` [ESCITALOPRAM OXALATE] was 8.47%. The result for `Cl.NC1CCN(c2cccc(Cl)n2)CC1` reads 8.14%; that for `CCc1nn(CCCN2CCN(c3cccc(Cl)c3)CC2)c(=O)n1CCOc1ccccc1.Cl` [NEFAZODONE HYDROCHLORIDE], 6.52%.

In the case of `CC(CCc1ccccc1)NCC(O)c1ccc(O)c(C(N)=O)c1.Cl` (centres undefined) [LABETALOL HYDROCHLORIDE], the Inhibition stood at 13.4%. The value for `COc1ccc([C@@H]2Sc3ccccc3N(CCN(C)C)C(=O)[C@@H]2OC(C)=O)cc1.Cl` [DILTIAZEM HYDROCHLORIDE] was 12.74%. The result for `NC(N)=Nc1nc(CSCC/C(N)=N/S(N)(=O)=O)cs1` [FAMOTIDINE] reads 6.96%; that for `CC(C)(C)NC[C@H](O)COc1nsnc1N1CCOCC1.O=C(O)/C=C\C(=O)O` [TIMOLOL MALEATE], 2.99%; that for `CC=CC(=O)N(CC)c1ccccc1C`, 8.78%. The value for `C/C=C1/[C@H]2C=C(C)C[C@]1(N)c1ccc(O)nc1C2` was 13.84%.

As for `COc1ccc(-c2cc(=O)c3c(OC)c(OC)c(OC)c(OC)c3o2)cc1OC` [NOBILETIN], the Inhibition came to 13.24%.

Turning to `CC(C)(C#N)c1cc(Cn2cncn2)cc(C(C)(C)C#N)c1` [ANASTROZOLE], the Inhibition is reported as -10.48%. The value for `Cl.O=C1[C@H]2CCCC[C@H]2C(=O)N1CCCCN1CCN(c2nsc3ccccc23)CC1` was 14.1%; that for `O=C(O)c1cccnc1` [NIACIN] was 1.53%. The result for `Cl.Cn1c(NCCN(CCO)CCCc2ccc([N+](=O)[O-])cc2)cc(=O)n(C)c1=O` reads -11.53%; that for `NS(=O)(=O)c1cc2c(cc1Cl)NCNS2(=O)=O` [HYDROCHLOROTHIAZIDE], 6.38%; that for `Cc1nc2n(c(=O)c1CCN1CCC(c3noc4cc(F)ccc34)CC1)CCCC2` [RISPERIDONE], 4.53%. The value for `CS(=O)(=O)O.Cc1ccc(NC(=O)c2ccc(CN3CCN(C)CC3)cc2)cc1Nc1nccc(-c2cccnc2)n1` [IMATINIB MESYLATE] was 11.51%. `Cc1[nH]cnc1CN1CCc2c(c3ccccc3n2C)C1=O.Cl` [ALOSETRON HYDROCHLORIDE]: the Inhibition was 8.61%.

For the molecule `Cc1cnc(NC(=O)C2=C(O)c3ccccc3S(=O)(=O)N2C)s1` [MELOXICAM], the Inhibition is on record as -0.24%. The result for `Cc1cccc(C)c1NC(=O)C(C)N` (centres undefined) [TOCAINIDE] reads 2.4%. As to `COC1=CC(=O)C[C@@H](C)[C@]12Oc1c(Cl)c(OC)cc(OC)c1C2=O` [GRISEOFULVIN], the Inhibition amounted to 7.83%.

For the molecule `O=C1CN(/N=C/c2ccc(-c3ccc([N+](=O)[O-])cc3)o2)C(=O)[N-]1.[Na+]` [DANTROLENE SODIUM], the Inhibition is recorded as 4.1%.

For `O.OC[C@H]1O[C@@H](n2cnc3c(NC4CCCC4)nc(Cl)nc32)[C@@H](O)C1O` (some centres undefined), the Inhibition is listed as 16.71%.

By Inhibition is commonly meant the change of the read-out against control, counted positive when it falls.
